PubChem BioAssay
Activity calls are given as the source filed them.

How the values were obtained:
[1] = compound effects on lung adenocarcinoma cell viability – A549, calcein-AM fluorescence, 48 h, basal, profiling panel (AID 1162); conditions: higher = more signal
[2] = compound effects on differentiated 3T3-L1 adipocyte viability – cell-based, 3T3-L1 adipocytes, calcein-AM fluorescence, 48 h, basal, profiling panel (AID 1163); conditions: 3T3-L1 adipocytes viability, higher = more signal
[3] = compound effects on hepatocellular carcinoma cell viability – HepG2, calcein-AM fluorescence, 48 h, basal, profiling panel (AID 1164); conditions: higher = more signal
[4] = compound effects on multiple myeloma cell viability – MM1S, calcein-AM fluorescence, 48 h, basal, profiling panel (AID 1165); conditions: higher = more signal
[5] = calcein-AM signal in unstimulated myeloma cells – cell-based, calcein-AM fluorescence, 48 h, PK04 Diversity Set, profiling panel (AID 1166); conditions: RPMI8226 myeloma viability, higher = more signal;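 note: cells grown under basal conditions without added stimulus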
[6] = JC-1 mitochondrial signal, unstimulated HepG2 cells – cell-based, JC-1 fluorescence, 24 h, 100 nL compound, profiling panel (AID 1167); conditions: HepG2 mitochondrial potential, higher = more signal
[7] = JC-1 mitochondrial signal, unstimulated adipocytes – cell-based, JC-1 fluorescence, 3T3-L1 adipocytes, 24 h, 100 nL compound, profiling panel (AID 1168); conditions: JC-1 mitochondrial fluorescence, higher = more signal, called active from +8 up or from −8 down
[8] = JC-1 mitochondrial signal, unstimulated myeloma cells – cell-based, JC-1 fluorescence, RPMI8226, 24 h, 100 nL compound, profiling panel (AID 1169); conditions: JC-1 mitochondrial potential fluorescence, higher = more signal
[9] = JC-1 mitochondrial signal, unstimulated MM1S myeloma – cell-based, JC-1 fluorescence, 24 h, 100 nL compound, profiling panel (AID 1170); conditions: MM1S mitochondrial potential, higher = more signal
[10] = resazurin metabolic signal in A549 cells – cell-based, resazurin fluorescence, 24 h, PK04 Diversity Set, profiling panel (AID 1171); conditions: A549 viability, higher = more signal, called active from +8 up or from −8 down
Note: test concentration not given here.

Row | Compound | z-score [1] | z-score [2] | z-score [3] | z-score [4] | z-score [5] | z-score [6] | z-score [7] | z-score [8] | z-score [9] | z-score [10]
1 | CC(C)[Si]1(C(C)C)OCc2cc(C3CC3)nc(-c3ccc(Oc4ccccc4)cc3)c21 | 1.25 | 0.676 | 0.468 | -0.795 | -1.94 | -2.33 | 0.138 (inactive) | -0.989 | 0.196 | 2.94 (inactive)
2 | CC(CO)N1C(=O)[C@]2(C)C3C(=O)OCCC/C=C\[C@H]3OC23C=CCN(c2ccc(Cl)cc2)C(=O)[C@@H]13 (stereo not given in full) | 0.592 | -0.329 | 0.94 | 1.77 | 0.202 | 1.19 | 0.204 (inactive) | -0.765 | -0.302 | -0.0794 (inactive)
3 | CC1CC/C=C\[C@H]2OC34C=CCN(C(C)C)C(=O)[C@H]3N(CCO)C(=O)[C@@H]4C2C(=O)O1 (stereo not given in full) | 0.649 | 0.668 | -0.255 | 0.824 | -1.11 | 0.813 | 0.691 (inactive) | 0.021 | 1.65 | -0.969 (inactive)
4 | COC(=O)c1c(CC[C@@H](CO)NC(=O)N[C@@H](C)Cn2cc(-c3ccccn3)nn2)oc(C(C)=O)c1C(=O)OC | -0.495 | 0.526 | -0.239 | 0.226 | -0.858 | -0.182 | -0.857 (inactive) | -0.181 | -0.0849 | -1.38 (inactive)
5 | COC(=O)[C@@H]1N=C(c2ccc(OCCCO)cc2)O[C@@H]1C | 0.0963 | -0.317 | 0.958 | 0.916 | -0.086 | 0.5 | 0.797 (inactive) | -0.155 | -1 | -0.155 (inactive)
6 | O=C(NCCN1CCOCC1)[C@@H]1c2ccccc2C(=O)N(C2Cc3ccccc3C2)[C@H]1c1ccc(CO)cc1 | 2.31 | 1.58 | 2.01 | 0.578 | 1.35 | 4.03 | 0.894 (inactive) | -0.647 | 0.291 | 0.326 (inactive)
7 | CC1=C2[C@@H](CCc3ccccc3)OB(O)C[C@@H]2[C@@H]2C(=O)N(C)C(=O)[C@@H]2C1 | -0.0116 | 0.417 | -0.21 | -2.12 | 0.339 | -1.18 | -0.467 (inactive) | -0.519 | -0.423 | 0.0857 (inactive)
8 | C=CC[C@@H](OC(=O)Nc1ccc(OC)cc1)c1ccc(O)c(F)c1 | -1.78 | 0.379 | -2.39 | -2.15 | -2.51 | -3.67 | -1.37 (inactive) | 0.122 | -1.07 | -0.747 (inactive)
9 | O=C1O[C@@H](c2ccccc2)[C@@H](c2ccccc2)N2[C@@H](c3ccc(O)cc3)[C@]3(C(=O)Nc4ccc(C#CCCO)cc43)[C@@H](C(=O)N3CCN(c4ncccn4)CC3)[C@H]12 | -0.716 | -0.0773 | 0.0219 | 0.441 | 0.1 | -1.95 | -0.252 (inactive) | -0.681 | -0.425 | 0.378 (inactive)
10 | C=C(COC)C(=O)CC[C@@H](OC(C)=O)c1cccc(OCCO)c1 | 0.851 | 0.617 | -0.4 | -3.46 | -0.496 | -0.0521 | -0.196 (inactive) | 0.0392 | -0.274 | 0.387 (inactive)
11 | CCCC[C@@H](O)C1=C(COc2ccccc2)C[C@H]2C(=O)N(Cc3ccccc3)C(=O)[C@H]2[C@H]1CO | 0.553 | -0.0277 | 0.913 | -0.189 | 0.0172 | 1.17 | 0.0746 (inactive) | -1.06 | -0.172 | -0.0959 (inactive)
12 | COC(=O)[C@@]1(Cc2ccc(OC)cc2)[C@H]2c3cc(C(=O)N(C)C)n(Cc4ccc(C)o4)c3C[C@H]2CN1C(=O)c1ccccc1 | 0.774 | -0.0339 | 0.81 | -1.92 | -0.744 | 4.47 | -0.263 (inactive) | -0.939 | -3.01 | -0.21 (inactive)
13 | Cc1ccc(S[C@]2(C(=O)NCc3ccccc3)CC(=O)N(C3CCCCC3)[C@@H]2c2ccc(CO)cc2I)cc1 | -0.0709 | 0.183 | 0.398 | -1.93 | -3.39 | 0.521 | 0.97 (inactive) | -0.464 | -1.62 | -0.99 (inactive)
14 | Cc1ccc(S[C@]2(C(=O)O)CC(=O)N(C3CCCCC3)[C@@H]2c2ccc(CO)cc2I)cc1 | -0.756 | 0.505 | -0.561 | -2.64 | -2.13 | -1.1 | -0.343 (inactive) | -0.278 | 0.0653 | 0.808 (inactive)
